Experimental data taken from PubChem BioAssay AID1490 (National Center for Advancing Translational Sciences (NCATS), 2009).
In all, about 310,000 compounds went through this assay and about 11,000 (3.5%) were called active. Not shown: some 4% with an inconclusive outcome. For the sample, actives were picked, then their nearest neighbours and some compounds at random. Unmarked numbers belong to inactive results. The call rests on the fitted dose curve; in most records, active means well fitted inhibition curve with a large enough effect; inconclusive means small, poorly fitted or top-dose-only effect, or another doubt; inactive means no such curve, though single readings can be large or run the other way.

biological target: 4'-phosphopantetheinyl transferase ffp (Bacillus subtilis) (UniProt Q9F4F7); assay: qHTS Assay for Inhibitors of Bacillus subtilis Sfp phosphopantetheinyl transferase (PPTase); details: Biochemical Sfp PPTase activity;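 further: the enzyme is Sfp with the accession as filed and its product quenches rhodamine fluorescence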;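 on largest response in the series, negative = inhibition: 0% = enzyme reaction without inhibitor and -100% = no enzyme wells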
Method in brief: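 With Hepes-Na pH 7.6 buffer containing 10 mM MgCl2, Sfp (15 nM) modified BHQ-2-YbbR (12.5 uM) using rhodamine-CoA (5 uM). Two reads 30 minutes apart at 525/598 nm yielded each well's rate.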
Potency means the concentration at half of the fitted maximal effect.

| SMILES | largest response in the series, negative = inhibition [%] | Potency |
| --- | --- | --- |
| O=C(COc1ccc(Cl)cc1)Nc1ccc2oc(=O)ccc2c1 | -10.1 |  |
| COc1cc(C)cc(CN2CCC(Cc3ccccc3)CC2)c1O | 15.6 |  |
| COc1cc(NC(=O)CN2C(=O)NC(C)(c3ccc(OC(F)F)cc3)C2=O)cc(OC)c1OC (stereo not drawn) | 17.8 |  |
| Cc1csc(NC(=O)CN2CCCCCC2)n1 |  | 79.4 µM (active) |
| CC1CCC(NS(=O)(=O)c2ccc3c(c2)n(C)c(=O)c(=O)n3C)CC1 (stereo not drawn) | 8.22 |  |
| O=C(NCC(=O)N1CCC2(CC1)NCCc1[nH]cnc12)c1ccc(Br)cc1 | 9.84 |  |
| Cc1ccc(C2CC(=O)NC(SCC(=O)OCc3ccccc3)=C2C#N)o1 (stereo not drawn) | -27.5 |  |
| Cc1ccc(C(=O)NCC(=O)OCC(=O)NC2CCCCCCC2)cc1 | 15.7 |  |
| CC(=O)C1=C(C)NC(=O)NC1c1ccc2c(c1)OCO2 (stereo not drawn) | 0.489 |  |
| CC(=O)Nc1cccc(-c2csc(Nc3cccc(C)n3)n2)c1 |  | 79.4 µM (active) |
| CCOC(=O)c1c(-c2ccccc2)csc1NC(=S)NC(=O)c1ccccc1 | -3.92 |  |
| O=C(O)CCCCCCCCc1cn(CN2C(=O)c3ccccc3C2=O)nn1 | -11 |  |
| N#Cc1cc([N+](=O)[O-])ccc1NCC1CCCO1 (stereo not drawn) | 13.1 |  |
| O=C(NCc1ccccn1)c1cc(Br)ccc1Cl | -2.95 |  |
| CC1CCN(c2ccc([N+](=O)[O-])cc2C(N)=O)CC1 | 9.05 |  |
| Cn1c(SCC(=O)c2cccs2)nnc1-c1ccco1 |  | 22.4 µM (active) |
| CC(=O)N1CCN(c2ccc(NCc3ccc(C(C)C)cc3)cc2)CC1 |  | 50.1 µM (active) |
| CCC(C)(C)NC(=O)C(c1ccc(OC)cc1)N(C(=O)CCC(=O)Nc1cc(C)on1)c1ccc(OC)cc1OC (stereo not drawn) | 11.3 |  |
| N#Cc1c(C(F)(F)F)cc(-c2ccc(Cl)cc2)nc1SCC(=O)O | 7.84 |  |
| CCN(CC)S(=O)(=O)c1cc([N+](=O)[O-])ccc1N=Nc1c(O)n(C)c2ccccc12 | 22.9 |  |
| CC(C)c1cnc(NC(=O)Cc2ccccc2)s1 | 26.8 |  |
| C=CCn1c(SCc2c(C)noc2C)nc2sc3c(c2c1=O)CCC(C)C3 (stereo not drawn) | -23.8 |  |
| CC(C)Sc1nnc([C@H](Cc2ccccc2)NC(=O)OC(C)(C)C)o1 |  | 50.1 µM (active) |
| COc1ccccc1C(=O)N/C(=C/c1ccc2c(c1)OCO2)C(=O)Nc1cccc(C(=O)O)c1 | -9.69 |  |

| SMILES | largest response in the series, negative = inhibition [%] | Potency |
| --- | --- | --- |
| Cc1n[nH]c(=O)c2c1nnn2Cc1ccc(F)cc1 | 6.71 |  |
| COc1ccc(CNC(=O)CCN2C(=O)c3ccccc3C2=O)cc1 | 10.6 |  |
| Cc1ccc(-c2ccc(/C=C(\C#N)C(N)=S)o2)c([N+](=O)[O-])c1 |  | 35.5 µM (active) |
| Brc1ccc(-c2nn[nH]n2)cc1 | 19 |  |
| COc1cc(C2/C(=C(\O)c3ccc4c(c3)CC(C)O4)C(=O)C(=O)N2c2nnc(C)s2)cc(OC)c1OC (stereo not drawn) | -19.8 |  |
| O=C(NCc1ccc(Cl)cc1)c1cc2c(nc3sccn32)s1 |  | 50.1 µM (active) |
| Cc1nnc(N/N=C/C2CC=CCC2)[nH]c1=O (stereo not drawn) |  | 79.4 µM (active) |
| CCc1nccn1CCC(=O)N1CCCC(N2CCN(c3ccccc3F)CC2)C1 (stereo not drawn) | 1.37 |  |
| N=c1c2c(-c3ccccc3)c(-c3ccccc3)oc2ncn1Cc1ccco1 | -5.12 |  |
| O=C(O)CS/C(=C\c1ccc(F)cc1)c1nc2ccccc2s1 | 27.3 |  |
| CCOC(=O)N1CCN(C(c2cccnc2)c2ccc3cccnc3c2O)CC1 (stereo not drawn) |  | 20 µM (active) |
| CCn1c2ccccc2c2cc(NC(=O)Nc3ccc([N+](=O)[O-])cc3C)ccc21 |  | 56.2 µM (active) |
| C#CC(CCN1CCCCC1)(OC)c1ccccc1 (stereo not drawn) | 23.4 |  |
| O=C(N/N=C/c1ccccn1)c1cccnc1 |  | 2 µM (active) |
| CCOC(=O)[C@@H]1[C@H]2COc3cc(OC)ccc3[C@H]2N2C(=O)N(c3ccc(F)cc3)C(=O)[C@]12C | 11.1 |  |
| CC/C=C/C(=O)N1CC2(CC(c3cccc(NC(=O)CC)c3)=NO2)C[C@H]1C(N)=O (stereo partly drawn) | -8.44 |  |
| CC(C)OC(=O)c1cc(NC(=O)C2C3CCC(O3)C2C(=O)O)cc(C(=O)OC(C)C)c1 (stereo not drawn) | 12.5 |  |
| OCCNc1nc(Nc2ccc(Cl)c(Cl)c2)nc2ccccc12 |  | 79.4 µM (active) |
| COc1ccc(-c2nc(SCC(=O)N3CCCC3)n[nH]2)cc1 | 14.1 |  |
| Cc1ccc(C(=O)N/C(=C\c2ccc(F)cc2)C(=O)NCCN2CCOCC2)cc1 | 8.47 |  |
| CC(C)=CCc1c(O)c(CC=C(C)C)c2occ(-c3ccc(O)cc3)c(=O)c2c1O | -6.29 |  |
| CN(C)S(=O)(=O)N1CCC(Oc2cccc(C(=O)NCCCC3CCCC3)c2)CC1 | -2.01 |  |
| CCc1ccc(NC(=O)CS(=O)CC(=O)N2CCN(c3ccccc3F)CC2)cc1 (stereo not drawn) | 2.49 |  |
| CCc1nc(SCC(=O)NNC(=O)c2ccc(C)cc2)c2ccccc2n1 | 10 |  |

| SMILES | largest response in the series, negative = inhibition [%] | Potency |
| --- | --- | --- |
| CC1(c2ccccc2Cl)NC(=O)N(CC(=O)NC(=O)NCc2ccco2)C1=O (stereo not drawn) |  | 79.4 µM (active) |
| O=Cc1c(Nc2ccccc2Cl)nc2ccccn2c1=O |  | 31.6 µM (active) |
| Nc1ccccc1SCc1cc([N+](=O)[O-])cc2c1OCOC2 | -29.9 |  |
| CCN(CC)C(=O)c1sc2nc(-c3ccccc3)ccc2c1N |  | 20 µM (active) |
| O=C(CNC(=O)C1COc2ccccc2O1)N/N=C/c1cc(Br)c(O)c(Br)c1 (stereo not drawn) | 1.24 |  |
| CCC(C)[C@H]1COCCS(=O)(=O)N1Cc1ccc(C)cc1 (stereo partly drawn) | 13.1 |  |
| C=CCc1ccccc1OCC(O)CN1CCN(CCO)CC1 (stereo not drawn) | 5.68 |  |
| C=CCc1c(C)nc2cc(-c3ccccc3)[nH]n2c1=O | 7.41 |  |
| COC(=O)C1=CN(c2ccc(F)c(F)c2)C=C(C(=O)OC)C1c1ccc([N+](=O)[O-])cc1 | -0.236 |  |
| CC(C)c1cc(C(=O)N/N=C/c2ccoc2)c(O)c(C(C)C)c1 | 13.5 |  |
| CC(=O)c1ccc(NC(=O)c2ccc(-n3cncn3)c([N+](=O)[O-])c2)cc1 | -0.369 |  |
| CCOC(=O)c1ccccc1N1C(=O)C2Sc3[nH]c(=O)sc3C(/C=C/c3ccccc3)C2C1=O (stereo not drawn) |  | 12.6 µM (active) |
| COc1ccc(OC)c(-c2c(=O)n(OCc3ccccc3Br)c3ccccc3[n+]2[O-])c1 | 9.79 |  |
| COc1ccc(N2CCN(C(=O)c3cn(C)c4ccc(S(=O)(=O)N5CCOCC5)cc4c3=O)CC2)cc1 | 1.25 |  |
| COC(=O)CN1C(=O)[C@H]2[C@@H](C3CC3)N3C(=O)CN(Cc4ccc(-c5ccccc5)cc4)C(=O)[C@@]3(Cc3ccccc3)[C@H]2C1=O | 13 |  |
| Cc1nc2nc(C)c(NS(=O)(=O)c3ccc(C(C)(C)C)cc3)c(=O)n2[nH]1 | 14.4 |  |
| OC(COc1ccc2ccccc2c1)CN1CCOCC1 (stereo not drawn) | 11.8 |  |
| Cc1cc(C(=O)Nc2c(C)nn(Cc3ccccc3)c2C)on1 | 18.5 |  |
| COc1ccc(N2C(=O)CC(Sc3n[nH]c(-c4ccc(C)cc4)n3)C2=O)cc1 (stereo not drawn) |  | 25.1 µM (active) |
| C/C(=N/NC(=O)CSc1ccccn1)c1ccc([N+](=O)[O-])cc1 | 0.345 |  |
| Cc1nnc(NCCO)c2ccccc12 | 13.5 |  |
| CCOC(=O)C1CCCN(CCSc2ccc(C)cc2)C1 (stereo not drawn) | 12.5 |  |
| Cc1ccc(C(=O)N2CCC(n3nccc3NC(=O)Nc3cccc(F)c3)CC2)cn1 | 4.54 |  |
| O=C(Nc1nc(-c2ccncc2)cs1)C1COc2ccccc2O1 (stereo not drawn) |  | 8.91 µM (active) |

| SMILES | largest response in the series, negative = inhibition [%] | Potency |
| --- | --- | --- |
| Cc1ccc(S(=O)(=O)NCc2ccc(C(=O)NC3CCC(C)CC3)cc2)cc1 (stereo not drawn) | 17 |  |
| CCOc1cccc(/C=N/NC(=S)NCCN2CCOCC2)c1O | 9.81 |  |
| O=S(=O)(NCCc1ccc(Cl)cc1)c1cccs1 | 7.54 |  |
| CCOC(=O)N1CCN(S(=O)(=O)N2CCCC(C(=O)NCCCN3CCC(C)CC3)C2)CC1 (stereo not drawn) | 6.69 |  |
| N#Cc1c(-c2ccccc2)cc(-c2ccccc2)nc1SCC(=O)O |  | 35.5 µM (active) |
| CCOc1ccccc1Nc1ccc2nonc2c1[N+](=O)[O-] | 1.09 |  |
| CS(=O)(=O)c1ccc(Cl)c(NC(=O)Nc2ccccc2)c1 | 7.87 |  |
| S=c1[nH]nc(-c2cccs2)n1/N=C/c1cn(-c2ccccc2)nc1-c1ccc(Cl)cc1 | -17.4 |  |
| COc1ccc(N=Nc2c(-c3ccc(OC)cc3)[nH]oc2=O)cc1 | 24.2 |  |
| O=c1[nH]c(-c2cccs2)nc2ccccc12 | -0.0388 |  |
| O=c1[nH]c(-c2ccccc2)c(-c2ccccc2)[nH]1 | 2.86 |  |
| Cc1cccc(C(=O)Nc2ccc(C(=O)N/N=C/c3cccc(C)n3)cc2)c1 | -3.6 |  |
| Cc1ccc(C)c(N2CCN(C(=O)CCCn3c(=O)c4cccn4c4cccnc43)CC2)c1 | 14.7 |  |
| CC(OC(=O)c1ccc2noc(-c3ccccc3)c2c1)C(N)=O (stereo not drawn) | 9.21 |  |
| CC(=O)c1ccc(NC(=O)Nc2ccc([N+](=O)[O-])cc2C)cc1 | 10.3 |  |
| S=c1[nH]nc(-c2cccnc2)n1/N=C/C(Cl)=C\c1ccccc1 | -12.9 |  |
| Cn1cc[n+](C)c1COc1ccc(C=O)cc1 | 12 |  |
| COc1ccc2[nH]cc(CCNc3ncnc4ccc(-c5ccc(C(=O)N(C)C)cc5)cc34)c2c1 | -5.41 |  |
| Cc1cccc(NC(=S)NC(=O)c2ccc(Br)o2)c1 | -10.9 |  |
| Cc1c(C(=O)NCCN(C)C)oc2ccc(S(=O)(=O)N3CCCC3)cc12 | 18.9 |  |
| Cc1ccc(C)c(C(C)NC(=O)C2CCCO2)c1 (stereo not drawn) | 24.3 |  |
